Source: PubChem (several laboratories)
Autofluor counter: flagged as autofluorescent in microsphere protease counterscreen; fluorescence intensity (test concentration not listed); actives 3.1% (n = 360,000); compound autofluorescence counterscreen, microsphere flow cytometry; hits give high values; in the data active = fluorescence intensity above about 16000; inconclusive = no clear call, values can overlap the other calls
TcdB inh: TcdB glycohydrolase inhibitors, primary screen, biochemical, single point, plate reader. TcdB glycohydrolase enzymatic assay. Toxin B (Clostridioides difficile), P18177. actives 0.24% (n = 350,000). AID 652162, 2013. inhibition, % at 9.99 µM; in the data active = inhibition above about 10%
BoNT-F LC inh: BoNT/F light chain protease inhibitors, primary screen, biochemical, flow cytometry, MLPCN library; actives 0.22% (n = 360,000); inhibition, % at 10 µM; AID 588497, 2011; Multiplex microsphere protease cleavage assay; in the data active = inhibition above about 35%, passing the limit was not always enough; inconclusive = no clear call, values can overlap the other calls; note: plate controls were buffer without enzyme for full effect and enzyme alone for no effect
Anthrax LF inh2: Bacillus anthracis LF protease inhibitors, primary screen, biochemical, multiplex microsphere, MLPCN library | Lethal factor (Bacillus anthracis), P15917 | AID 588501, 2011 | actives 0.12% (n = 360,000) | multiplex microsphere protease cleavage assay | inhibition, % at 10 µM; in the data active = inhibition above about 30%; inconclusive = no clear call, values can overlap the other calls; note: plate controls were buffer without enzyme for full effect and enzyme alone for no effect
BoNT-A LC inh2: BoNT/A light chain protease inhibitors, primary screen, biochemical, flow cytometry, MLPCN library. Botulinum neurotoxin type A light chain protease (Clostridium botulinum A str. ATCC 3502). multiplex microsphere protease substrate cleavage. inhibition, % at 10 µM. actives 0.17% (n = 360,000). AID 588499, 2011; in the data active = inhibition above about 30%; inconclusive = no clear call, values can overlap the other calls; note: plate controls were buffer without enzyme for full effect and enzyme alone for no effect
BoNTA LC inh 2: BoNT/A light chain protease inhibitors, confirmation, biochemical, flow cytometry, cherry pick 2; actives 10% (n = 150); shares compounds with BoNT-A LC inh2; inhibition, % at 10 µM; multiplex microsphere protease cleavage assay; in the data active = inhibition above about 24%
LF protease CP2: Bacillus anthracis LF protease inhibitors, confirmation, biochemical, multiplex microsphere; shares compounds with BoNT-A LC inh2; multiplex microsphere protease cleavage assay; actives 7% (n = 150); inhibition, % at 10 µM
BoNTF LC inh 2: BoNT/F light chain protease inhibitors, confirmation, biochemical, flow cytometry, cherry pick 2; shares compounds with BoNT-A LC inh2; actives 7% (n = 150); inhibition, % at 10 µM; multiplex microsphere protease cleavage assay
* marks the source's active call; other numbers are inactive results; ? = inconclusive; · = no result given. This is one part of a sample in which hits are shown more often than they occur. Cut-off read from the data, not from the text of the source, unless noted: active = inhibition above about 25%; inactive = the rest.

SMILES	Autofluor counter	TcdB inh	BoNT-F LC inh	Anthrax LF inh2	BoNT-A LC inh2	BoNTA LC inh 2	LF protease CP2	BoNTF LC inh 2
Cc1cc2cc(CNC(=O)c3ccc(S(=O)(=O)N(C)C)cc3)ccc2n1C	1889	-13	-66	-64	82*	9	9	18
C[C@@H]1CN([C@H](C)CO)C(=O)c2cc(NC(=O)Nc3ccc(F)cc3)ccc2O[C@@H]1CN(C)Cc1ccc(Oc2ccccc2)cc1	·	1	·	·	·	·	·	·
COc1ccc(S(=O)(=O)Nc2ccc3c(c2)CC(=O)N([C@H](C)CO)C[C@@H](C)[C@H](CN(C)Cc2ccncc2)O3)cc1	·	0	·	·	·	·	·	·
COc1ccc(C(=O)OCC(=O)c2c[nH]c3ccccc23)cc1OC	5543	1	-11	39*	37*	28*	3	-11
C[C@H](CO)N1C[C@H](C)[C@H](CN(C)S(C)(=O)=O)Oc2ccc(NC(=O)CCCCCC(=O)Nc3ccccc3N)cc2C1=O	·	-1	·	·	·	·	·	·
COc1ccc(S(=O)(=O)N(C)C[C@@H]2Oc3ccc(NC(=O)C4CC4)cc3C(=O)N([C@@H](C)CO)C[C@@H]2C)cc1	·	-3	·	·	·	·	·	·
O=[N+]([O-])c1ccc(N2CCCCC2)c2ncccc12	4631	2	-2	-4	3	·	·	·
Cc1noc(C)c1S(=O)(=O)N(C)C[C@H]1OCCCC[C@H](C)Oc2ccc(NC(=O)Nc3ccc(F)cc3)cc2C(=O)N([C@@H](C)CO)C[C@@H]1C	·	-1	·	·	·	·	·	·
Cc1cc2cc(CNC(=O)c3ccc(S(=O)(=O)N4CCCCC4)cc3)ccc2[nH]1	3901	1	-87	-64	44*	10	8	11
CO[C@H]1CN(C)C(=O)c2cc(NC(=O)Nc3cc(F)ccc3F)ccc2OC[C@H](C)N(C(=O)c2cnccn2)C[C@H]1C	·	0	·	·	·	·	·	·
COc1ccc(NC(=O)N(C)C[C@H]2OCCCC[C@@H](C)Oc3ccc(NC(=O)C4CCCCC4)cc3C(=O)N([C@@H](C)CO)C[C@@H]2C)cc1	·	0	·	·	·	·	·	·
O=C(OCC(=O)c1c[nH]c2ccccc12)c1cc(Br)ccc1O	3144	1	-2	-1	1	2	-1	8
O=C(COc1ccc(S(=O)(=O)NC2CCCCC2)cc1Cl)NCc1ccc2c(c1)OCO2	10786	8	-3	-2	0	·	·	·
Cc1cccc(C(=O)OCC(=O)c2c(C)[nH]c3ccccc23)c1O	4168	1	2	-5	-1	0	1	1
O=C(COc1ccccc1)OCC(=O)c1c[nH]c2ccccc12	2839	1	0	-5	0	1	1	3
C[C@@H]1CN([C@H](C)CO)C(=O)c2cc(NC(=O)CCC(F)(F)F)ccc2O[C@@H](C)CCCCO[C@@H]1CN(C)S(=O)(=O)c1cccs1	·	0	·	·	·	·	·	·
CNC[C@@H]1OCCCC[C@@H](C)Oc2ccc(NS(=O)(=O)c3ccc(F)cc3)cc2C(=O)N([C@@H](C)CO)C[C@H]1C	·	-6	·	·	·	·	·	·
Cc1cc2cc(CNC(=O)c3ccc(S(=O)(=O)N4CCOCC4)cc3)ccc2n1C	1461	1	-92	-76	81*	6	4	8
CC(C)Cc1ccc(C(C)C(=O)OCC(=O)c2c[nH]c3ccccc23)cc1 (stereo unspecified)	11396	·	3	-1	0	2	-1	6
O=C(CSCC(=O)N1CCN(c2ccccc2)CC1)Nc1nc(-c2ccc(Cl)s2)cs1	5884	0	4	4	0	·	·	·
CN1CCN(C(=O)c2ccc(-c3cccs3)s2)CC1	3847	-1	?	14	5	·	·	·
C[C@H](CO)N1C[C@H](C)[C@H](CN(C)C(=O)C2CCOCC2)Oc2ncc(C#CCc3ccccc3)cc2C1=O	·	1	·	·	·	·	·	·
C[C@@H]1CN([C@H](C)CO)C(=O)c2cc(/C=C/c3ccccc3)cnc2O[C@@H]1CN(C)S(=O)(=O)c1cn(C)cn1	·	2	·	·	·	·	·	·
COc1ccccc1N1CCN(c2ccc3c(c2)S(=O)(=O)c2cccc(C(=O)NCc4ccc(F)cc4)c2C3=O)CC1	3973	0	-5	-4	1	1	-2	-5
C[C@@H]1CN([C@@H](C)CO)C(=O)c2cc(C#CCc3ccccc3)cnc2O[C@@H]1CN(C)Cc1cccc(F)c1	·	-1	·	·	·	·	·	·
SMILES	Autofluor counter	TcdB inh	BoNT-F LC inh	Anthrax LF inh2	BoNT-A LC inh2	BoNTA LC inh 2	LF protease CP2	BoNTF LC inh 2
CCOc1cc(NC(=S)Nc2cccc(OC)c2)c(OCC)cc1NC(=O)c1ccc(C)cc1	5883	·	-3	2	0	·	·	·
Cc1ccc(C(=O)OCC(=O)c2c[nH]c3ccccc23)cc1	2547	1	-6	1	0	4	3	14
CCOC(=O)c1c(NC(=O)COC(=O)c2ccccn2)sc(C(=O)N(C)C)c1C	?	2	1	0	-4	·	·	·
Cc1cccc(NC(=O)C23CCC(C)(/C(=N/O)C2)C3(C)C)c1 (stereo unspecified)	9991	·	2	0	-1	·	·	·
CCCCCCCCC(c1nc2cc(C)c(C)cc2[nH]1)n1c(=O)c(-c2ccccc2Br)nc2ccccc21 (stereo unspecified)	4821	1	7	16	28	28*	2	19
COc1cc(N(C)C)ccc1C=c1c2ccccc2n2c1cc(-c1ccccc1)[n+]2C	1971	6	-112	-45	56*	30*	5	-62
CCOc1ccccc1OCC(=O)OCC(=O)c1c(C)[nH]c2ccccc12	4284	1	14	0	3	1	-1	2
COc1ccc(-c2oc3c(OC)c(OC)c(OC)c(O)c3c(=O)c2OC)cc1OC	4692	7	11	34*	39*	17	19	19
CCCCC(c1nc2ccccc2[nH]1)n1c(=O)c(-c2ccccc2)nc2cc(C)c(C)cc21 (stereo unspecified)	3875	0	5	34*	30*	11	8	11
COc1ccc(-n2nnnc2SCC(=O)Nc2ccc(OC)cc2OC)cc1	3763	1	?	-14	-4	·	·	·
Cc1cc(Br)ccc1SCC(=O)OCC(=O)Nc1ccc2[nH]c(=O)[nH]c2c1	3972	0	62*	36*	11	2	0	12
Cc1nc2ccc(NC(=O)c3cccc(S(=O)(=O)N4CC(C)OC(C)C4)c3)cc2s1 (stereo unspecified)	7927	·	20	30*	25	5	6	6
O=C(NCc1ccc(OC(F)(F)F)cc1)c1cccc2c1C(=O)c1ccc(N3CCC(Cc4ccccc4)CC3)cc1S2(=O)=O	4518	2	11	21	13	7	6	15
